Assay results taken from ChEMBL document CHEMBL3433997, “St. Jude Leishmania screening dataset” (2016).

Assays:
Format in all cases: functional
[1] = biological target: Solute carrier family 2, facilitated glucose transporter member 1 (Homo sapiens) (UniProt P11166); assay: ST_JUDE_LEISH: Cytotoxicity at 2uM final concentration against transgenic Leishmania Mexicana promastigotes LmGLUT1 that are glucose transport deficient and complemented with the human glucose transporter GLUT1. Activity is measured by DNA content using SYBR green in vitro
[2] = biological target: Hexose transporter 1 (Plasmodium falciparum) (UniProt O97467); assay: ST_JUDE_LEISH: Cytotoxicity at 2uM final concentration against transgenic Leishmania Mexicana promastigotes LmPfHT that are glucose transport deficient and complemented with the Plasmodium falciparum hexose transporter. Activity is measured by DNA content using SYBR green in vitro
[3] = biological target: Glucose transporter (Leishmania mexicana) (UniProt O61059); assay: ST_JUDE_LEISH: Cytotoxicity at 2uM final concentration against transgenic Leishmania Mexicana promastigotes LmGT2 that are glucose transport deficient and complemented with the L. Mexicana glucose transporter 2. Activity is measured by DNA content using SYBR green in vitro

Chain of Solute carrier family 2, facilitated glucose transporter member 1 (Homo sapiens) (P11166 whole entry): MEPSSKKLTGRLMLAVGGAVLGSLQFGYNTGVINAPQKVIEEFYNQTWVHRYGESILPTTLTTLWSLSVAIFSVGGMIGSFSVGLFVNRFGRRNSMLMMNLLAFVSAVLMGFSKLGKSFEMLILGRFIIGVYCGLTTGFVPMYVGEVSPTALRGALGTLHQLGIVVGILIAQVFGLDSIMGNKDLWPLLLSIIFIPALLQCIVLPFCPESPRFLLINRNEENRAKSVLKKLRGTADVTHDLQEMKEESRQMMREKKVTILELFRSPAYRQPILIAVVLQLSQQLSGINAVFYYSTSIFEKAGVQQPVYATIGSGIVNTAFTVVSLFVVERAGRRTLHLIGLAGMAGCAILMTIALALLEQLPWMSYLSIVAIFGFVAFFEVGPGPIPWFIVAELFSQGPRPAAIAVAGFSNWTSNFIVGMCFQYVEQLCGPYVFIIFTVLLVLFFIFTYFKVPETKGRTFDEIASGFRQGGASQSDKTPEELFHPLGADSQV

SMILES | inhibition [1] [%] | inhibition [2] [%] | inhibition [3] [%]
NCC1CCCN1Cc1ccc(-c2ccc(-c3nc4cc(C(F)(F)F)ccc4[nH]3)s2)cc1 (configuration not stated) | 1.42 | -0.28 | -0.19
CCN(CCCN1CCCCC1)c1cc(C)nc(Nc2cc(Cl)cc(Cl)c2)n1 | 0.93 | 2.39 | 1.01
CN(C)CCNCc1cccc(-c2ccc3c(Nc4ccc(F)cc4Cl)ccnc3c2)c1 | 3.59 | 3.29 | 5.03
C[C@H](NC(=O)[C@H](Cc1ccccc1)NC(=O)OC(C)(C)C)C(=O)N[C@@H](CC1CCCCC1)C(O)CN (some centres not stated) | -1.66 | 0.84 | -1.53
CCOc1ccc(C=CC(=O)Nc2ccc3nc(N4CCN(C)CC4)cc(C)c3c2)cc1OC | 3 | 3.77 | 1.18
O=C(C=Cc1ccc(Cl)c(Cl)c1)NCCCCCN1CCCC(CCCNC(=O)/C=C/c2ccccc2)C1 (configuration not stated) | 3.2 | 3.05 | 3.82
Cc1cccc2nc(-c3ccc(-c4cccc(NC(=O)NCc5ccccc5)c4)cc3)[nH]c12 | 0.35 | 1.64 | 1.98
Cc1noc(C)c1-c1cccc(CNCc2cccc(-c3csc(-c4nc5ccccc5[nH]4)c3)c2)c1 | 2.13 | 3.22 | 1.31
Cc1cccc2nc(-c3cccc(-c4cccc(NC(=O)c5cnn6cccnc56)c4)c3)[nH]c12 | 5.09 | 4.22 | 1.19
COc1ccc(CNC2CCN(C)CC2)cc1-c1ccc(S(=O)(=O)NCc2cccnc2)s1 | -1.99 | 0.85 | 5.84
CN(C)c1ccc(CN2CCCCC(NC(=O)c3cc(-c4ccccc4Cl)cs3)C2)cc1 (configuration not stated) | 2.84 | 2.86 | 4.6
CC(C)(C)c1ccc(NC(=O)c2cccc(CN3CCCN(CC4CCCCC4)CC3)c2)cc1 | 3.24 | 1.77 | 3.88
O=C(NC1CCCCCC1)[C@@H]1CCCN1C(=O)c1ccc(O)c(-c2ccc(Cl)c(Cl)c2)c1 | 0.09 | 2.12 | -1.06
COc1ccc2c(ccc3c2ncc2c(=O)n(-c4ccccc4)[nH]c23)c1 | -1.88 | -1.2 | -0.76
COc1ccc(-c2cccc(NC(=O)c3cccc(C#N)c3)c2)cc1CN1CCN(C)CC1 | 4.2 | 2.19 | 3.24
O=c1cc(NCCCNC(c2ccccc2)c2ccc(Cl)c(Cl)c2)[nH]c2ccccc12 (configuration not stated) | -1.95 | -1.47 | -1.3
O=C(/C=C/c1ccc(Cl)cc1)NCCCCCN1CCCC(C(=O)Nc2ccc(Cl)c(Cl)c2)C1 (configuration not stated) | 0.22 | 1.61 | 1.59
O=C1OC(c2ccccc2)(c2ccccn2)CN1C1CCN(Cc2cccn2-c2ccc(Cl)cc2)CC1 (configuration not stated) | 2.2 | 1.43 | -0.08
COc1ccc2nccc(N(C)CC3(O)CCC(NCc4cc5c(cn4)OCCO5)CC3)c2n1 (configuration not stated) | 1.51 | 1.7 | 1.71
CCCCC(=O)N(CCOC)Cc1ccc(-c2ccc(CNCCC)cn2)cc1 | 7.95 | 6.86 | 5.46
Oc1ccc(CCNc2nc(NCc3ccccc3-c3ccc(C(F)(F)F)cc3)nc(NC3CCNCC3)n2)cc1 | 1.32 | 0.48 | 0.66
CC(Cc1ccc(NC(=O)c2ccc(CNCCCCc3ccccc3)cc2)cc1)NCCc1cccc(Cl)c1 (configuration not stated) | 106 | 102 | 105
CC(=O)c1cccc(Nc2nc3ccc(OCc4cc(Cl)cc(Cl)c4)c(C#N)c3[nH]2)c1 | 3.61 | 2.38 | 2.87

SMILES | inhibition [1] [%] | inhibition [2] [%] | inhibition [3] [%]
O=C(N[C@@H](CC1CCCCC1)C(=O)NC1CCCc2ccccc21)c1ccc(O)c(-c2cccc(C(F)(F)F)c2)c1 (some centres not stated) | 4.07 | 1.73 | 2.66
c1ccc2cc3c(NCCN4CCOCC4)ccnc3cc2c1 | 7.07 | 6.74 | 7.2
Cc1cc(C)cc(OCC(O)CN(Cc2cc(Cl)cc(Cl)c2)C(=O)Nc2ccc(Cl)cc2)c1 (configuration not stated) | 0.89 | -0.94 | -0.48
COc1ccc(NC(=O)Nc2nc3ccccc3s2)cc1N1CCN(C)CC1 | 7.14 | 4.98 | 5.72
Clc1ccc(-c2cc(-c3csc(Nc4ccncc4)n3)on2)cc1 | 1.41 | 5.17 | 1.32
CCN(CC)CCCCOc1ccc2c(c1)C(=O)c1cc(OCCCCN(CC)CC)ccc1-2 | 10.2 | 4.61 | 0.2
O=C(Nc1cccc(-c2ccc(-c3nc4ccccc4[nH]3)cc2)c1)c1csnn1 | 1.19 | 1.58 | 0.69
O=C(/C=C/c1ccc(C(F)(F)F)cc1)NCCCCCN1CCN(C(=O)Nc2ccc(Cl)cc2)CC1 | 2.27 | 3.09 | 1.84
CCCCCCc1cnc2nc(N)nc(N)c2c1C | 10.8 | 10 | 10.3
NC(=O)COc1c(C2CCN(CCN3CCC(CNC(=O)c4ccc(-c5ccc(C(F)(F)F)cc5)cc4)CC3)CC2)ccc2c1CCCC2 | 4.85 | 4.29 | 3.32
COc1ccc(NC(=O)CCNc2ccnc(NCCc3ccc(F)cc3)n2)cc1 | 2.48 | 2.27 | 1.75
CCCCc1cc(NCC)nc(Nc2ccc(F)cc2)n1 | 18.4 | 10.4 | 4.95
CCCCCOc1ccc(C(=NC)N(CCCCC)CCCCC)c2ccccc12 | 5.37 | 10.9 | 7.32
CS(=O)(=O)CCOCc1ccc(-c2ccc3ncnc(Nc4ccc(OCc5cccc(F)c5)c(Cl)c4)c3c2)o1 | 6 | 4.18 | 7
Cc1cc(C)c(NC(=O)NC2CCN(CCCCCNC(=O)/C=C/c3ccc(Cl)c(Cl)c3)CC2)c(C)c1 | 4.35 | 2.53 | 3.81
Cc1ccc(O)c(C(=O)c2cnc3c(c2)c(-c2ccc(F)cc2)c(C#N)c(=O)n3C)c1 | 8.51 | 4.73 | 1.51
CC1CCC(C[C@@H](C(=O)N[C@@H](CCC(=O)N2CCCCC2)C(=O)Nc2nccs2)[C@H](C(C)C)N(O)C=O)CC1 (some centres not stated) | 3.85 | 4.16 | 3.44
O=C(NCCN1CCC(c2ccncc2)CC1)c1ccc(Nc2nccc(Nc3ccc(Oc4ccccc4)cc3)n2)cc1 | -0.62 | -0.94 | -1.34
CC1CCc2sc(-c3nnc(SC(C)C(=O)NC4CC4)o3)cc2C1 (configuration not stated) | -0.92 | 1.65 | 1.25
CC(C)CNCc1cccc(-c2ccc(CNc3ccc(C(=O)c4ccccc4)cc3)cc2)c1 | 1.27 | 0.62 | -1.03
CCCc1cc(N2CCC(c3ccccc3)(N3CCCCC3)CC2)nc(Nc2ccc(OC)cc2)n1 | 15.7 | 16.5 | 6.08
Cc1ccc(Nc2nc3cc(Nc4ccnc(Nc5ccc(CS(C)(=O)=O)cc5)n4)ccc3o2)cc1 | 9.35 | 9.37 | 5.97
CCc1c[nH]c2c(N3CCCCS3(=O)=O)cc(C(=O)N[C@@H](Cc3ccccc3)[C@H](O)CNCc3cccc(OC)c3)cc12 | 0.82 | -0.07 | -0.23

SMILES | inhibition [1] [%] | inhibition [2] [%] | inhibition [3] [%]
C=CCOC(=O)N1CCC(CNCc2ccc(-c3ccc(-c4nc5ccccc5[nH]4)s3)cc2)C1 (configuration not stated) | 5.91 | 6.02 | 5.42
O=C(NCCCCN1CCC(c2ccc(OC(F)(F)F)cc2)CC1)c1ccc(NC(=O)c2ccc(Cl)cc2)cc1 | -1.27 | 0.81 | -1.72
CCN(CC)CCN(Cc1ccc(-c2ccc(C(F)(F)F)cc2)cc1)C(=O)Cn1c(CCc2ccc(F)cc2)nc(=O)c2sccc21 | 2.57 | 1.22 | 2.92
CN1CCN(c2ccnc3ccc(NC(=O)Nc4cccc5c(-c6ccncc6)cccc45)cc23)CC1 | -0.27 | -0.42 | 0.32
N#Cc1cncc(-c2nc3c(N4CCC(Cc5ccccc5)CC4)cccc3n2C2CCNC2)c1 (configuration not stated) | -0.31 | -0.39 | -0.61
Cc1nc(-c2ccncc2)sc1C(=O)Nc1ccc(Cl)cc1C(=O)Nc1ccc(Cl)cc1 | 3.13 | 3.01 | 2.19
O=C(Nc1ccc(-c2cccc(-c3nc4ccccc4[nH]3)c2)cc1)Nc1ccc2c(c1)OCO2 | 1.87 | 2.62 | 0.58
Cc1nn(-c2cccc(Cl)c2)c2c1C(C(=O)c1ccc3c(c1)OCO3)CC(=O)N2 (configuration not stated) | -2.6 | -0.95 | -2.87
CCOc1c(CNCCCNc2cc(O)c3ccccc3n2)cc(Br)cc1OC | 7.77 | 4.37 | 6.38
CC(C)(C)c1ccc(CN2CCC(NC(=O)c3ccc(-c4cccc(F)c4)s3)CC2)cc1 | -0.34 | -2.33 | 2.67
COc1cc2ncnc(Nc3ccc(OC(F)(F)c4ccccc4)cc3)c2cc1OC | 9.55 | 10.8 | 7.93
COc1ccc(CNC(=O)c2cnc3c(O)cccc3c2Nc2cccc(NC(=O)c3ccc(F)cc3)c2)cc1 | 76 | 78.5 | 75.3
CCn1c(-c2nonc2N)nc2c(-c3cccc(NC(=O)Nc4ccccc4Cl)c3)ncc(OCCCN)c21 | -1.06 | -1.1 | -0.34
CCCc1nc2c(N3CCCN(C(=O)NC4CCCCC4)CC3)cccc2n1Cc1ccccn1 | -2 | -1.61 | -1.29
COC(=O)c1cccc(C#CCCOCCCCCCNC[C@H](O)c2cc(Cl)c(N)c(Cl)c2)c1 | 2.64 | 0.28 | 1.01
COc1cc(Cc2cnc(N)nc2N)ccc1OCc1ccc(-c2csnn2)cc1 | 9.75 | 9.64 | 11.7
CN(C)CCN(C)Cc1ccc(-c2cccc(-c3nc4ccccc4[nH]3)c2)cc1 | -0.63 | 1.04 | 0
CCCC1(NC[C@@H](O)[C@H](Cc2ccccc2)NC(=O)c2cc(NCC)cc(N3CCCCS3(=O)=O)c2)CC1 | 1.58 | 1.33 | -0.73
COc1ccccc1N1CCN(CCCCN(C(=O)Nc2cccc(Cl)c2)C(=O)Nc2cccc(Cl)c2)CC1 | 10.6 | 8.66 | 10.6
CCNc1cc(C(=O)N[C@@H](Cc2ccccc2)[C@H](O)CNC(C)(C)CCCC(C)C)cc(N2CCCC2=O)c1 | 2.43 | 1.71 | 3.47
Cc1[nH]c(C)c(-c2ccc(CCc3ccc(F)cc3F)cc2)c(=O)c1Br | -0.51 | -1.51 | -2.17
O=C1COC(c2ccccc2)(c2ccccc2)CN1CC1CCN(Cc2ccc(O)cc2Cl)C1 (configuration not stated) | 3.1 | 1.71 | 2.56
O=C(NC1CCCCC1)N(Cc1ccc(-c2cccc(CNC3CCCC3)c2)cc1)C1CCN(Cc2ccccc2)CC1 | 6.18 | 7.64 | 5.72
